Read-out in one test: CD69, CD69 (gene 969)
The experiment in a line: BSK_LPS_CD69: BioMAP Diversity Plus: LPS Assay for CD69 Biomarker Activity (AID 2284303). Conditions: primary human HUVEC with PBMC. The method in brief:
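Human umbilical vein endothelial cells co-cultured with PBMC under LPS stimulation, chemical exposure 24 h; cell-surface CD69 measured by ELISA and fitted in the positive direction versus DMSO.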

A short description of test [1]: IUF_NPC2b_neuronal_migration_120hr: Leibniz Research Institute for Environmental Medicine (IUF) 120-hour Neural Progenitor Cell Migration Assay for Neuron Migration (NPC2b) (AID 2284300). Put shortly: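 Neurons identified by TUBB3 immunostaining and Hoechst nuclei; migration distance measured automatically on fixed wells at 120 h, normalized to glia migration. Exposure spanned five days of differentiation in N2 medium, seven test concentrations.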

The nature of test [2]: IUF_NPC3_neuronal_differentiation_120hr: Leibniz Research Institute for Environmental Medicine (IUF) 120-hour Neuronal Differentiation Assay (NPC3) (AID 2284301). The method in brief:
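Primary human fetal neural progenitor spheres (GW 16-19, 0.3 mm) plated on poly-D-lysine/laminin in N2 medium, exposed from day 0 for 120 h with half-medium refresh at day 3. TUBB3+ cells as percent of Hoechst nuclei in migration area; DMSO baseline.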

Test [3] is described as follows: IUF_NPC4_neurite_length_120hr: Leibniz Research Institute for Environmental Medicine (IUF) 120-hour Neuronal Morphology Assay for Neurite Length (NPC4) (AID 2284302). The method in brief: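 Human fetal cortex (GW 16-19) neural progenitor spheres, 0.3 mm, were plated on poly-D-lysine/laminin in N2 differentiation medium and exposed from day 0 for 120 h, half-feeding at day 3. Mean TUBB3+ neurite length (µm) came from skeletonized images, relative to DMSO.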

A short description of test [4]: IUF_NPC5_oligodendrocyte_differentiation_120hr: Leibniz Research Institute for Environmental Medicine (IUF) 120-hour Oligodendrocyte Differentiation Assay (NPC5) (AID 2284304; active = hit-call score of the fitted dose curve at least 0.9, where 1 is the maximum;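 also: share of O4-positive cells among Hoechst nuclei found by CNN image analysis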). The method in brief:
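Human primary NPC neurospheres migrating and differentiating on laminin for 120 h under continuous compound exposure (serial dilution, solvent control). Endpoint: percent O4+ oligodendrocytes among Hoechst nuclei, detected by CNN image analysis, with DMSO as negative control.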

Test [5] in a line: IUF_NPC4_neurite_area_120hr: Leibniz Research Institute for Environmental Medicine (IUF) 120-hour Neuronal Morphology Assay for Neurite Area (NPC4) (AID 2284305; active = hit-call score of the fitted dose curve at least 0.9, where 1 is the maximum). Put shortly:
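Human fetal cortex-derived neural progenitor spheres (0.3 mm, GW 16-19) plated on poly-D-lysine/laminin in N2 differentiation medium and exposed from day 0 for 120 h across 7 concentrations plus solvent control. Neurite area is mean pixel area per TUBB3-positive neuron via skeletonization, analysed relative to DMSO.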

Test [6] is described as follows: IUF_NPC2-5_cytotoxicity_72hr: Cytotoxicity Assessment at 72 hours in the Leibniz Research Institute for Environmental Medicine (IUF) Neural Progenitor Cell Migration and Differentiation Assay for Cytotoxicity (NPC2-5) (AID 2284306; active = hit-call score of the fitted dose curve at least 0.9, where 1 is the maximum;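 also: LDH release into supernatant measured by resorufin fluorescence marking membrane damage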). As for the experimental part:
IUF_NPC2-5 is a cell-based, multiplexed assay that uses hNPC, a human primary neural progenitor cells, with measurements taken at 72 or 120 hours after chemical dosing in a 96-well plate. Human neural progenitor cells (hNPC) are generated from human fetal brain cortex at gestational week (GW) 16-19. In the neural progenitor cell migration and differentiation assay (NPC2-5), hNPCs grown as spheres are plated on an extracellular matrix and migrate and differentiate out of the sphere core. The processes radial glia migration, neuronal and oligodendrocyte migration as well as neuronal differentiation, neuronal morphology and oligodendrocyte differentiation are studied using automated phase contrast imaging and automated fluorescence imaging in combination with high content image analysis. In parallel, the cell viability is assessed using an alamar blue viability assay and the cytotoxicity using a lactate dehydrogenase dependent membrane integrity assay.IUF_NPC2-5_cytotoxicity_72hr is one of 12 assay components measured from the IUF_NPC2-5 assay. It is designed to measure the cytotoxicity at 72 hr as assessed by membrane integrity related to the LDH dependent reduction of resazurin to resorufin in the supernatant of each well. The cytotoxicity is measured as fluorescence signal (relative fluorescence unit) in a multiplate reader. […]

Test [7] is described as follows: IUF_NPC2-5_cytotoxicity_120hr: Cytotoxicity Assessment at 120 hours in the Leibniz Research Institute for Environmental Medicine (IUF) Neural Progenitor Cell Migration and Differentiation Assay (NPC2-5) (AID 2284307; active = hit-call score of the fitted dose curve at least 0.9, where 1 is the maximum;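 as to AC50: LDH released into supernatant as membrane damage marker via resorufin fluorescence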). Put shortly:
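Fluorescence (RFU) from LDH-driven resazurin reduction in medium supernatants measured loss of membrane integrity after 120 h of compound exposure of differentiating primary human neural progenitor spheres on an extracellular matrix.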

The nature of test [8]: IUF_NPC2-5_cell_number_120hr: Cell Number Assessment at 120 hours in the Leibniz Research Institute for Environmental Medicine (IUF) Neural Progenitor Cell Migration and Differentiation Assay (NPC2-5) (AID 2284308).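 Also: count of Hoechst-stained nuclei in migration zone around plated human neural progenitor spheres.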 Put shortly: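 Cell number is taken as all Hoechst-positive nuclei detected in the area into which cells migrate out of the sphere, scored at 120 h and referenced to DMSO solvent control, which was kept at no more than 0.1%.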

The nature of test [9]: VALA_TUBHUV_Agonist_CellCount: Viability Assessment in the VALA Sciences human Umbilical Vein Endothelial Tubule Formation (TUBHUV) Agonism Assay (AID 2284309; active = hit-call score of the fitted dose curve at least 0.9, where 1 is the maximum). The protocol:
VALA_TUBHUV_Agonist is a cell-based, multiplexed assay that uses human umbilical vein endothelial cells (HUVEC). Measurements were taken 72 hours after chemical dosing in a 96-well plate.VALA_TUBHUV_Agonist_CellCount is the one of two assay components measured from the VALA_TUBHUV_Agonist assay. It is designed to make measurements of viability, a form of viability reporter, as detected with fluorescence intensity signals by HCS Fluorescent Imaging technology. Data from the assay component VALA_TUBHUV_Agonist_CellCount was analyzed at the endpoint, VALA_TUBHUV_Agonist_CellCount, in the positive analysis fitting direction relative to DMSO as the negative control and baseline of activity. Using a type of viability reporter, loss-of-signal activity can be used to understand viability. To generalize the intended target to other relatable targets, this assay endpoint is annotated to the cell cycle intended target family, where the subfamily is cell count.
This HUVEC-HDF assay was designed to detect chemical suppression of tubulogenesis, i.e. antagonism. To measure tubulogenesis antagonism, HUVEC cells were co-cultured with HDF cells at a 1:3 ratio for 3-days in 10 ng/ml VEGF (i.e., favorable conditions with growth factors), then changed to assay medium containing 10 ng/ml VEGF and ToxCast compounds for an additional 3-day period. […]

As a reminder, the AC50 is the concentration at which the activity in the assay is half-maximal.

Each structure is given as a SMILES string. Inconclusive results are not listed. Some compounds were tested as several samples or in several runs, with calls that do not always agree. Calls of active or inactive are those of the source. The calls were made as follows, unless noted: active = hit-call score of the fitted dose curve at least 0.9, where 1 is the maximum; inactive = score below 0.9.

`O=C(O)CCC(F)(C(F)(F)F)C(F)(F)F`: the outcome with CD69, CD69 (gene 969) was inactive.
Consider `O=C(O)C(F)(F)C(F)(F)C(F)(F)C(F)(F)C(F)(F)C(F)(F)C(F)(F)C(F)(F)C(F)(F)C(F)(F)F`, for which, in the test with CD69, CD69 (gene 969), the AC50 was 3330 nM (active) and the result was inactive.
For the compound `CCOP(=S)(OCC)Oc1nc(Cl)c(Cl)cc1Cl`, the compound was called inactive in [1], in test [2], in [3], in test [4], in test [5] and in test [6]. The result in test [7] and in test [8] was inactive.
Take `COC(=O)Cc1ccccc1`: the outcome in the test with CD69, CD69 (gene 969) was inactive.
On the same count and under the same terms, with `CC(=O)OC(c1ccccc1)C(Cl)(Cl)Cl` (configuration not stated) the entry was “inactive”.
Consider `CC(C)(C)c1cc(O)ccc1O`, for which, in test [9], the AC50 is 11000 nM (active).
`COP(=O)(OC)O/C(=C\Cl)c1cc(Cl)c(Cl)cc1Cl`: the AC50 is 785 nM (active) in [1]; 988 nM (active) in test [2]; 466 nM (active) in test [3]; 675 nM (active) in test [5]; 5390 nM (active) in test [7]; 356 nM (active) in [8]. Moreover, the compound was called inactive in test [6].
On to `O=C(O)C(F)(F)C(F)(F)C(F)(F)C(F)(F)C(F)(F)C(F)(F)F`, for which the outcome with CD69, CD69 (gene 969) was inactive.

The values are drawn from PubChem BioAssay (EPA / NIEHS).
